Values joined by “and” are separate entries in the source; they are usually repeats but may differ in a detail not shown here. Equal entries are not always repeated. Active and inactive are the calls of the source. Where a call stands in place of a potency, no number is given. Unless noted, calls come from the whole dose curve; as a rule, active = well fitted curve in the direction sought with a large enough effect in the repeat runs; inconclusive = weak or mixed curves; inactive = no such curve, though single readings can be large; an effect the other way counts as inactive or inconclusive.
How the values were obtained:
[1] = tested on: thyroid hormone receptor (rat, GH3 cells); experiment: qHTS assay to identify small molecule agonists of the thyroid receptor (TR) signaling pathway (AID 743066; calls by dose curve)
[2] = target: Estrogen receptor (Homo sapiens) (UniProt P03372); experiment: qHTS assay to identify small molecule antagonists of the estrogen receptor alpha (ER-alpha) signaling pathway (AID 743069; active = well fitted curve in the direction sought with a large enough effect in the signal ratio in the repeat runs, not every such curve was filed as active; inconclusive = weak or mixed curves, or effect the other way; inactive = no such curve, though single readings can be large or run the other way; the % refers to the signal ratio; note: potency is the fitted concentration of half-maximal effect)
Sequence of Estrogen receptor (Homo sapiens) (P03372 whole entry, looked up): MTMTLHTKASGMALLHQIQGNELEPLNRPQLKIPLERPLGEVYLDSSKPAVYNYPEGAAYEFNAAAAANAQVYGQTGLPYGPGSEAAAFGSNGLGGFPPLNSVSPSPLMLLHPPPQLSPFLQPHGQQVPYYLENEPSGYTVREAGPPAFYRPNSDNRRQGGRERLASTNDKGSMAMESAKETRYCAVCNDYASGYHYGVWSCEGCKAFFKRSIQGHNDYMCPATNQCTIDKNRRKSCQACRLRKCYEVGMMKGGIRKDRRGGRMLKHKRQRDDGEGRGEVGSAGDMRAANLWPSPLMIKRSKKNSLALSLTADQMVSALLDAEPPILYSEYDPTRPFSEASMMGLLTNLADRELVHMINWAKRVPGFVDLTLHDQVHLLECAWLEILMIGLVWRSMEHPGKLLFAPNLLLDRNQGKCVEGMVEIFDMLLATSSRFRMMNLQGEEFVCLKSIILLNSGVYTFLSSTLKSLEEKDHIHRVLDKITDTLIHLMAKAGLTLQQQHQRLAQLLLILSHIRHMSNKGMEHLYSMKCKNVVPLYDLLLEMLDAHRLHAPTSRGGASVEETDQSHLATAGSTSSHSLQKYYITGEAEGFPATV
In short: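 Reporter cells (ER-alpha-bla, HEK293 background) are conditioned overnight in stripped-serum medium (2% charcoal-stripped FBS). Compound and 17beta-estradiol exposure runs 18 hr at 37C, 5% CO2.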

[3] = qHTS assay to identify small molecule antagonists of the estrogen receptor alpha (ER-alpha) signaling pathway - cell viability counter screen (AID 743074; calls by dose curve;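 note: HEK293 cells carrying ER-alpha-UAS-bla reporter stimulated with 17beta-estradiol; nearly all actives have a fitted effect of over 45% in size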; note: potency is the fitted concentration of half-maximal effect)
[4] = target: Estrogen receptor (Homo sapiens) (UniProt P03372); experiment: qHTS assay to identify small molecule agonists of the estrogen receptor alpha (ER-alpha) signaling pathway (AID 743075; calls by dose curve;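 note: HEK293 GripTite cells with ER-alpha and UAS-driven beta-lactamase reporter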; note: potency is the fitted concentration of half-maximal effect)
[5] = target: Estrogen receptor (Homo sapiens) (UniProt P03372); experiment: qHTS assay to identify small molecule agonists of the estrogen receptor alpha (ER-alpha) signaling pathway using the BG1 cell line (AID 743079); conditions: BG1Luc4E2 cells, ERE-luciferase agonist, 22 h; activation: at 70.3 µM (top of the series); note: nearly all actives have a fitted effect of over 20% in size; note: potency is the fitted concentration of half-maximal effect
[6] = qHTS assay to identify small molecule antagonists of the estrogen receptor alpha (ER-alpha) signaling pathway using the BG1 cell line (AID 743080; calls by dose curve; note: nearly all actives have a fitted effect of over 25% in size; note: potency is the fitted concentration of half-maximal effect)
In short: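 Antagonist mode: compounds in DMSO were pinned onto BG1-Luc-4E2 cells alongside 17beta-estradiol agonist, incubated 21.5 h, and ERE-driven luciferase measured with ONE-Glo. Cytotoxicity was multiplexed using CellTiter-Fluor fluorescence.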

[7] = qHTS assay to identify small molecule antagonists of the estrogen receptor alpha (ER-alpha) signaling pathway using the BG1 cell line - cell viability counter screen (AID 743081);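 note: compound given together with 17beta-estradiol as the ER stimulus; nearly all actives have a fitted effect of over 45% in size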; note: potency is the fitted concentration of half-maximal effect
Aromatase (Homo sapiens) = Aromatase (Homo sapiens) (UniProt P11511); experiment: qHTS assay to identify aromatase inhibitors (AID 743083); note: nearly all actives have a fitted effect of over 55% in size
Sequence of Aromatase (Homo sapiens) (P11511 whole entry, looked up): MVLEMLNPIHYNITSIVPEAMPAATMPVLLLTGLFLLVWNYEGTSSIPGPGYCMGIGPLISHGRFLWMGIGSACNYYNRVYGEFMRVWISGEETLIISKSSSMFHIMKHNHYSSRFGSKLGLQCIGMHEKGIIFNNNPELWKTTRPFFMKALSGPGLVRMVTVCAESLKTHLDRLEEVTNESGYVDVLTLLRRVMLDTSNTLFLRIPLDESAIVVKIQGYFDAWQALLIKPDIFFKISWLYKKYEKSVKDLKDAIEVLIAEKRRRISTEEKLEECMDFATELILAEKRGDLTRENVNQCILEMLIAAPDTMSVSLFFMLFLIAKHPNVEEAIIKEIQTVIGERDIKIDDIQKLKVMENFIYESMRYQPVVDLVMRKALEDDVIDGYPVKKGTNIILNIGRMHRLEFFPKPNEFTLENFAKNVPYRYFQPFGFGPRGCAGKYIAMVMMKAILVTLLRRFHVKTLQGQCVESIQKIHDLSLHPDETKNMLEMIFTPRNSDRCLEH

[8] = qHTS assay to identify aromatase inhibitors - cell viability counter screen (AID 743084);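 note: cells stimulated with testosterone during compound exposure; nearly all actives have a fitted effect of over 55% in size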; note: potency is the fitted concentration of half-maximal effect
[9] = target: Aryl hydrocarbon receptor (Homo sapiens) (UniProt P35869); experiment: qHTS assay to identify small molecule that activate the aryl hydrocarbon receptor (AhR) signaling pathway (AID 743085); note: nearly all actives have a fitted effect of over 15% in size; note: potency is the fitted concentration of half-maximal effect;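 for activation: HG2L7.5c1 human HepG2 liver cells with stably integrated DRE-driven firefly reporter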
Sequence of Aryl hydrocarbon receptor (Homo sapiens) (P35869 whole entry, looked up): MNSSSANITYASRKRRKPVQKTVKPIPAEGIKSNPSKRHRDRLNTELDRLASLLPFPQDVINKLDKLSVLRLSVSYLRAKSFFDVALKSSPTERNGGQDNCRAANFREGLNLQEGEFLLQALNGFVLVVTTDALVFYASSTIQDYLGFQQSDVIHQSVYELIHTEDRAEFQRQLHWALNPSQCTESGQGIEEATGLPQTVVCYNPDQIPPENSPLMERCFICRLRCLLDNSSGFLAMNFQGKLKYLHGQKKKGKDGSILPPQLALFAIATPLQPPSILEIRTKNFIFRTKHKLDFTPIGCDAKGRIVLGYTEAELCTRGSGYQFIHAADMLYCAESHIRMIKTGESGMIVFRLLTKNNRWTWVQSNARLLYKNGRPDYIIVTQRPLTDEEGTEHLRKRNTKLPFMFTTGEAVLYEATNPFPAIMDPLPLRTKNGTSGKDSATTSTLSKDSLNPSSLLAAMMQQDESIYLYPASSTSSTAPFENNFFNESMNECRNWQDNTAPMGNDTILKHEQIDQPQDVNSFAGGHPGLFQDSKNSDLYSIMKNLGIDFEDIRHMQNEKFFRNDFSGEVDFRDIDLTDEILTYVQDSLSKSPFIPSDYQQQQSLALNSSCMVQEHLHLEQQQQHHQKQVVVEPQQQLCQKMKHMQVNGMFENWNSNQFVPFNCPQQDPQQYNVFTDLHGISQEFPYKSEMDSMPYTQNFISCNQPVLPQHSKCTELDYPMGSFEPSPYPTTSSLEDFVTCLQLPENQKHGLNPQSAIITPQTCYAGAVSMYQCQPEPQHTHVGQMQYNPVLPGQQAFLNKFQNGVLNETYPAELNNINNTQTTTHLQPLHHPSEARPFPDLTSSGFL
In short: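 Cell line HG2L7.5c1 (human hepatoma, 20× DRE-luc). Plated, 5 h 37C, compound/DMSO added, 24 h 37C. CellTiter-Fluor 30 min 37C → fluorescence; then ONE-Glo 30 min RT → luminescence.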

[10] = qHTS assay to identify small molecule that activate the aryl hydrocarbon receptor (AhR) signaling pathway - cell viability counter screen (AID 743086); note: nearly all actives have a fitted effect of over 45% in size; note: potency is the fitted concentration of half-maximal effect
In short: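 HepG2-AhR-luc (HG2L7.5c1) cells, 4000/well, treated 24 h at 37 C with compound; viability measured as CellTiter-Fluor fluorescence after 30 min in the same wells as the luciferase read.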

[11] = target: Peroxisome proliferator-activated receptor gamma (Homo sapiens) (UniProt P37231); experiment: qHTS assay to identify small molecule agonists of the peroxisome proliferator-activated receptor gamma (PPARg) signaling pathway (AID 743094; active = well fitted activation curve with a large enough effect in the signal ratio in the repeat runs, not every such curve was filed as active; inconclusive = weak or mixed curves, or effect the other way; inactive = no such curve, though single readings can be large or run the other way; the % refers to the signal ratio)
Sequence of Peroxisome proliferator-activated receptor gamma (Homo sapiens) (P37231 whole entry, looked up): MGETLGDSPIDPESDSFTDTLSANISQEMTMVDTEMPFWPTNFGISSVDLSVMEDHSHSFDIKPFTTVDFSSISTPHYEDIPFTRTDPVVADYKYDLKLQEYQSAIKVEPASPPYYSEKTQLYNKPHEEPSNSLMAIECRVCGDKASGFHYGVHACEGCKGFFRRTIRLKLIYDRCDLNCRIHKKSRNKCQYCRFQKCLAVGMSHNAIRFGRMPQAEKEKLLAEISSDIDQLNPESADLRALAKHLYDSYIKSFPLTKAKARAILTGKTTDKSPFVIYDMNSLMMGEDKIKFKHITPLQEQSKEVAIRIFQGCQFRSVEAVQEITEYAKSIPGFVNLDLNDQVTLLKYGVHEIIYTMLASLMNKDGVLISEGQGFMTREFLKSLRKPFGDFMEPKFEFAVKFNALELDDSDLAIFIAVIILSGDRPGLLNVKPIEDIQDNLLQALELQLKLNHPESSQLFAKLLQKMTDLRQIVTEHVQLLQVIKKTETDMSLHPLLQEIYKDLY
In short: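 Stably transfected HEK293H cells (GeneBLAzer PPARg UAS-bla) were incubated with test substances for 17 h at 37C after a 5 h pre-incubation; beta-lactamase activity was then detected by FRET substrate fluorescence.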

[12] = target: Peroxisome proliferator-activated receptor gamma (Homo sapiens) (UniProt P37231); experiment: qHTS assay to identify small molecule antagonists of the peroxisome proliferator-activated receptor gamma (PPARg) signaling pathway (AID 743191; calls by dose curve; note: nearly all actives have a fitted effect of over 30% in size)
In short: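 GeneBLAzer PPARg UAS-bla HEK293H cells, 5 h post-plating, exposed to compounds 17 h at 37C. LiveBLAzer B/G FRET substrate added for 1 h at room temperature; beta-lactamase reporter read by fluorescence intensity.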

[13] = qHTS assay to identify small molecule antagonists of the peroxisome proliferator-activated receptor gamma (PPARg) signaling pathway - cell viability counter screen (AID 743194); note: nearly all actives have a fitted effect of over 55% in size; note: potency is the fitted concentration of half-maximal effect
In short: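 Cytotoxicity counter screen in PPARg-bla HEK293H cells, same wells as reporter assay. Compounds plus 50 nM rosiglitazone (final) for 17 h at 37 C, then viability read by CellTiter-Glo luminescence.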

[14] = qHTS assay for small molecule agonists of the antioxidant response element (ARE) signaling pathway - cell viability counter screen (AID 743203; calls by dose curve; note: nearly all actives have a fitted effect of over 55% in size; note: potency is the fitted concentration of half-maximal effect)
In short: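 Cells (ARE-bla HepG2, 2,000/well) receive DMSO-dissolved compounds after a 5 hrs rest. Plates incubate 16 hrs at 37C/5% CO2. CellTiter-Glo luminescence is then recorded after 30 min at room temperature.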

[15] = qHTS assay for small molecule activators of the heat shock response signaling pathway - cell viability counter screen (AID 743209); note: nearly all actives have a fitted effect of over 50% in size
In short: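 Quantitative HTS format, Tox21 10K library. HeLa cells carrying an HSE-driven beta-lactamase reporter were treated 5 h at 37 C, then assessed for viability by CellTiter-Glo luminescence.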

[16] = qHTS assay for small molecule activators of the heat shock response signaling pathway (AID 743210; active = well fitted activation curve with a large enough effect in the signal ratio in the repeat runs, with a control signal flat, not every such curve was filed as active; inconclusive = weak or mixed curves; the % refers to the signal ratio;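 note: HeLa cells with beta-lactamase reporter driven by heat shock elements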)
In short: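 Quantitative high-throughput format using an engineered HeLa line in which heat shock response elements drive beta-lactamase; after 5 h with compound, cells received a B/G FRET substrate and fluorescence was read.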

[17] = qHTS assay to identify small molecule antagonists of the thyroid receptor (TR) signaling pathway (AID 743065); note: nearly all actives have a fitted effect of over 55% in size; note: potency is the fitted concentration of half-maximal effect
In short: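 GH3.TRE-Luc rat pituitary cells (two TREs driving luciferase) were dosed with compound, then stimulated with 1 nM T3 (final) for 23.5 h at 37 C. ONE-Glo luminescence was the read-out, with CellTiter-Fluor fluorescence as the cytotoxicity counter-screen.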

[18] = qHTS assay for small molecule agonists of the antioxidant response element (ARE) signaling pathway (AID 743202; active = well fitted activation curve with a large enough effect in the signal ratio in the repeat runs, not every such curve was filed as active; inconclusive = weak or mixed curves, or effect the other way; inactive = no such curve, though single readings can be large or run the other way; the % refers to the signal ratio)
In short: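 Agonist mode reporter screen: HepG2 cells with ARE-controlled beta-lactamase are incubated with test compounds for 16 h at 37 C, and beta-lactamase activity is measured as fluorescence of cleaved B/G FRET substrate.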

Row | Structure (SMILES) | outcome [1] | Potency [2] | Potency [3] | Potency [4] | Potency [5] | Potency [6] | Potency [7] | Potency (Aromatase (Homo sapiens)) | Potency [8] | Potency [9] | Potency [10] | Potency [11] | Potency [12] | Potency [13] | Potency [14] | Potency [15] | Potency [16] | Potency [17] | Potency [18]
1 | CC(C)Nc1cccnc1N1CCN(C(=O)c2cc3cc(NS(C)(=O)=O)ccc3[nH]2)CC1 | inactive | inactive | inactive | inactive | inactive | inactive | inactive | inactive | inactive | inactive | inactive | inactive | inactive | inactive | inactive | inactive | inactive | – | –
2 | CC(=O)Nc1cc(S(=O)(=O)O)cc2cc(S(=O)(=O)O)c(N=Nc3ccccc3)c(O)c12 | inactive | – | inactive | inactive | – | – | 8.63 µM (active) | inactive | 24.3 µM (active) | – | 19.3 µM (active) | inactive | – | inactive | inactive | inactive | inactive | inactive | inactive
3 | CN(C)CCN1C(=O)c2ccccc2N(C)c2ccccc21 | inactive | inactive | inactive | inactive | inactive | inactive | inactive | inactive | inactive | inactive | inactive | inactive | inactive | inactive | inactive | inactive | inactive | – | –
4 | C[C@]1(Cn2ccnn2)[C@H](C(=O)O)N2C(=O)C[C@H]2S1(=O)=O | inactive | – | inactive | – | inactive | inactive | – | inactive | inactive | – | inactive | – | – | inactive | inactive | inactive | inactive | inactive | –
5 | CC(=O)OCCN(CCOC(C)=O)c1ccc(N=Nc2ccc([N+](=O)[O-])cc2C#N)cc1 | inactive | – | inactive | – | – | – | – | – | 27.3 µM (active) | – | inactive | inactive | inactive | inactive | inactive | inactive | inactive | 61.1 µM (active) | –
6 | O=C(O)c1cccc(-c2noc(-c3ccccc3F)n2)c1 | inactive | – | – | – | – | – | inactive | inactive | inactive | – | inactive | – | – | – | – | inactive | inactive | 10.6 µM (active) | –
7 | CC(C)COCC(CN(Cc1ccccc1)c1ccccc1)N1CCCC1 (stereo not drawn) | – | – | inactive | inactive | inactive | inactive | inactive | – | inactive | inactive | inactive | inactive | inactive | 26.6 µM (active) | 26.6 µM (active) | – | – | 10.6 µM (active) | –
8 | Cc1cc(=O)c2c(O)c3c(O)cc(=O)c4c3c3c(cc(O)c1c23)C(C)(C)C=4O | – | – | – | – | – | – | – | – | inactive | – | inactive | – | – | – | – | – | – | 0.596 µM (active) | –
9 | CCCCOc1ccc(OCCCN2CCOCC2)cc1 | inactive | inactive | inactive | inactive | inactive | inactive | inactive | inactive | inactive | – | inactive | inactive | inactive | inactive | – | inactive | inactive | – | –
10 | CC(=O)OCC[N+](C)(C)C | inactive | – | inactive | – | – | – | inactive | inactive | inactive | inactive | inactive | inactive | inactive | inactive | inactive | inactive | inactive | inactive | –
11 | CC1(C)O[C@@H]2C[C@H]3[C@@H]4C[C@H](F)C5=CC(=O)C=C[C@]5(C)[C@H]4[C@@H](O)C[C@]3(C)[C@]2(C(=O)CO)O1 | inactive | – | inactive | – | inactive | – | inactive | inactive | inactive | inactive | inactive | inactive | – | inactive | inactive | inactive | inactive | inactive | inactive
12 | Cc1ccc2c(Br)cc(Br)c(O)c2n1 | – | – | inactive | – | – | – | inactive | – | – | 13.3 µM (active) | inactive | – | – | 23.7 µM (active) | inactive | inactive | – | 18.8 µM (active) | –
13 | O=C1NCCN1CCO | inactive | – | inactive | – | – | – | inactive | inactive | – | – | inactive | inactive | inactive | inactive | inactive | inactive | inactive | inactive | –
14 | Oc1cccc(O)c1O | inactive | – | inactive | 21.3 µM [inconclusive] (active) and 54.5 µM [inconclusive] (active) | 5.96 µM (active) | inactive | inactive | inactive | inactive | – | inactive | inactive | inactive | inactive | inactive | inactive | inactive | inactive | inactive
15 | CC[N+](CC)(CCNC(=O)C(=O)NCC[N+](CC)(CC)Cc1ccccc1Cl)Cc1ccccc1Cl | inactive | – | inactive | inactive | – | inactive | inactive | inactive | inactive | inactive | inactive | inactive | inactive | – | – | – | inactive | inactive | –
16 | COc1cc(C(=O)NC2CCN(C)CC2)ccc1Nc1ncc2c(n1)N(C1CCCC1)CC(F)(F)C(=O)N2C | – | 1.59 µM [inconclusive] (active) | 40 µM (active) | inactive | – | 0.25 µM (active) | – | – | 25 µM (active) | inactive | – | inactive | – | 50.4 µM (active) | 28.1 µM (active) | – | inactive | 0.0628 µM (active) | –
17 | C=CC(=O)OCC1CC2CC1C1CCC(COC(=O)C=C)C21 (stereo not drawn) | inactive | – | – | – | – | – | inactive | inactive | inactive | – | inactive | inactive | – | – | inactive | – | – | 61.1 µM (active) | –
18 | C=C/C(C)=C/C/C=C(\C)CCC=C(C)C | inactive | inactive | inactive | inactive | inactive | inactive | inactive | inactive | – | – | inactive | – | – | inactive | – | – | – | – | –
